HT1080 IDH1KD tx = kills HT-1080 cells with IDH1 knockdown | HT-1080 IDH1 knockdown viability, ATP luminescence, 48 h | Potency, µM (doses to about 46.1 µM), inactives show at the highest dose activity, negative = toxicity, hits mostly cytotoxic | 360,000 compounds, 2% hits;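 also: potency is read from the fitted curve at half-maximal effect; 0% = DMSO wells and -100% = cell-free medium wells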
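Viability of IDH1-knockdown HT-1080 fibrosarcoma cells was assessed by CellTiter-Glo after 48 h at 37 °C with titrated compound; concentration-effect curves were classified by fit quality and response size.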
IL-1B inflam inh = blocks inflammasome-driven IL-1 beta release; THP-1 LPS/ATP IL-1B secretion, AlphaLISA, 16 h; hits give low values; activity change, % at 57.5 µM; 360,000 compounds, 4.7% hits; AID 743279; in the data active = activity change below about -50%; inconclusive = mostly about -30% to -49%
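Secreted IL-1B measured by AlphaLISA bead assay after 16 h compound exposure of THP-1 cells; compounds (final up to 57.5 uM) added 1 h before LPS (250 ng/mL) and ATP (1.25 mM) stimulation; lower signal means less secretion.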
TDP1 cell CPT = growth inhibition of DT40 Tdp1-/-;hTDP1 cells with camptothecin (screen for TDP1 inhibitors). chicken DT40 Tdp1-/-;hTDP1 cells + 20 nM CPT, ATP luminescence, 48 h. Potency, µM (highest dose often 46.2 µM), inactives show at the highest dose activity change, negative = growth inhibition, hits mostly inhibitors. 420,000 compounds, 12% hits. AID 686979; also: potency is read from the fitted curve at half-maximal effect; nearly all actives have a fitted effect of over 55% in size
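Chicken DT40 Tdp1-/- cells stably complemented with human TDP1 were seeded at 400 cells/well in medium containing 20 nM camptothecin, exposed to pin-transferred compounds, and grown at 37 °C for at least 48 hr. Viability was read as ATP luminescence.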
ALOX12 inh = ALOX12 (human) lipoxygenase inhibition; P18054; purified 12hLO, xylenol orange hydroperoxide absorbance; Potency, µM (top dose mostly 108 µM), without a hit: top-dose activity change, negative = inhibition, hits mostly inhibitors; 580,000 compounds, 1.1% hits; also: potency is read from the fitted curve at half-maximal effect
Target sequence (P18054 whole entry, looked up): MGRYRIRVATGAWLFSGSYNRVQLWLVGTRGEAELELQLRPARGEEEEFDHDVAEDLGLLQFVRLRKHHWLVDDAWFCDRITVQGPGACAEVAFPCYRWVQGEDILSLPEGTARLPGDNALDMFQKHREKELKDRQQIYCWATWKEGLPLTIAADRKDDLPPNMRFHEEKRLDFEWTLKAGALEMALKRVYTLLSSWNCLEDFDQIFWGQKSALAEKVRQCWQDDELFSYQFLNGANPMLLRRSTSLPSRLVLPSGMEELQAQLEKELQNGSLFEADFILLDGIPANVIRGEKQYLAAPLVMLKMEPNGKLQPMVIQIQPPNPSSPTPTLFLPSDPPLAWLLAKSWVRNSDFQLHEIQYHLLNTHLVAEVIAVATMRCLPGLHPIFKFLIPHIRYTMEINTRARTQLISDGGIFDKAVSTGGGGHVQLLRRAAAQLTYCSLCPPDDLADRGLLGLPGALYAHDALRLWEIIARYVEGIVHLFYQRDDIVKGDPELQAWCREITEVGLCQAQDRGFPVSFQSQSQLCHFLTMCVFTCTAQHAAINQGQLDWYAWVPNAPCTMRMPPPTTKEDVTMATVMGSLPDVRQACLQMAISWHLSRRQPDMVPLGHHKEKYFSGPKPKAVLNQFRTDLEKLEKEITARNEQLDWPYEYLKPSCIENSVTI
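Hydroperoxide product was detected by ferrous iron/xylenol orange as the 573 to 405 nm absorbance ratio. Arachidonic acid at 40 uM (final) was turned over for 30 min at room temperature by 150 nM human 12hLO, pH 7.0 Hepes buffer, after 15 min compound preincubation.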
HT1080NT lethal = kills 2HG-producing HT-1080-NT fibrosarcoma cells | Potency, µM (doses to about 46.1 µM), for the others: top-dose activity, negative = less viability, hits mostly cytotoxic | HT-1080-NT fibrosarcoma viability, CellTiter-Glo ATP luminescence, 48 h | 360,000 compounds, 1.6% hits;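 also: NT is the 2HG producing partner of a matched IDH1 knockdown line; potency is read from the fitted curve at half-maximal effect; 0% = DMSO-treated cells and -100% = media-only wells without cells; nearly all actives have a fitted effect of over 55% in size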
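Viability of the 2HG-overproducing fibrosarcoma line after 48 hours of compound exposure at 37 degrees C was determined by luminescence with CellTiter-Glo, and concentration-effect curves were then fitted and categorized.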
TDP1 cell noCPT = qHTS for Inhibitors of human tyrosyl-DNA phosphodiesterase 1 (TDP1): qHTS in cells in absence of CPT. DT40 Tdp1-/- hTDP1 cells, no CPT, ATP luminescence, 48 h. Potency, µM (titrated, usually from 46.2 µM), without a hit: at the highest dose activity change, negative = growth inhibition, usual class: inhibitors. 420,000 compounds, 15% hits. AID 686978, 2013; also: potency is read from the fitted curve at half-maximal effect; nearly all actives have a fitted effect of over 55% in size
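Readout: luminescence from CellTiter-Glo after 30 min in the dark at RT. Cells: DT40 Tdp1-/- with stable hTDP1, 400/well. Exposure: compounds alone, ≥48 hr, 37 °C.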
Starred values were filed as active, the others as inactive; u = inconclusive; x = no result shown; [ ] = remark or other dose. Only a selection was taken, and hits are over-represented in it overall. Unless noted, calls follow the shape of the dose curve; as a rule, active = well fitted curve in the direction sought with a large enough effect; inconclusive = small, poorly fitted or top-dose-only effect, or another doubt; inactive = no such curve, though single readings can be large; an effect the other way counts as inactive or inconclusive. Unless noted, % is scaled to controls: 0 for no effect and ±100 for the full control effect.

SMILES | HT1080 IDH1KD tx | IL-1B inflam inh | TDP1 cell CPT | ALOX12 inh | HT1080NT lethal | TDP1 cell noCPT
Cc1c(C(=O)NCCCN2CCCC2=O)oc2ccc(S(=O)(=O)N3CCOCC3)cc12 | 18.2% | -4.7 | -12.8% | -11.6% | 9.1% | -17.4%
CCn1cnc2c1c(=O)n(CC(=O)N1CCCc3ccccc31)c(=O)n2Cc1ccccc1 | x | x | x | 3.3% | x | x
COc1cccc(C(=O)N2CCN(C(=O)c3nnn4c3COC(c3ccc(F)cc3)C4)CC2)c1 (stereo unspecified) | x | x | x | 39.1% | x | x
CCC(C(=O)OCC(=O)N(CC)c1c(N)n(Cc2ccccc2)c(=O)[nH]c1=O)c1ccccc1 (stereo unspecified) | 0.5% | -14.2 | -4.8% | -13.9% | -1.4% | -3.5%
Cc1cc(C)cc(C(=O)Nc2nnc3n2CCS3)c1 | x | x | u | -23.0% | x | u
Cc1nnc2c3ccccc3c(-c3cccs3)nn12 | u | -11.5 | -8.6% | 63.4% | -28.3% | u
COc1ccc(-n2nnc(C(=O)Nc3ccccc3C(F)(F)F)c2N)cc1 | x | x | x | 1.5% | x | x
COc1ccc(C(=O)N2CCCCC2c2n[nH]c(C)n2)cc1 (stereo unspecified) | x | x | x | 30.9% | x | x
Cc1c(Cc2ccccc2)c(=O)oc2c(C)c(OCC(=O)Nc3ccc(C#N)cc3)ccc12 | 15.8% | -5.8 | 1.8% | -16.7% | 10.6% | u
COc1ccc(C(=O)NCC(c2cccs2)S(=O)(=O)c2cccs2)cc1 (stereo unspecified) | x | x | u | -6.2% | x | 16.4µM*
Cc1cccc(NC(=O)CCN2CCN(C)CC2)c1 | -3.9% | 4.9 | 3.2% | 10.9% | -13.3% | -6.7%
O=C(Cc1cccs1)N1CCN(S(=O)(=O)c2cc(Cl)ccc2Cl)CC1 | -9.6% | -3.5 | 2.4% | -4.4% | -2.0% | 3.4%
Fc1cc2[nH]cnc2cc1Cl | -0.7% | -1.7 | 5.5% | 0.0% | 13.5% | 1.84µM*
COc1ccc(/C=C(\C#N)c2nc(-c3cc4ccccc4oc3=O)cs2)cc1OC | x | x | 3.6% | 1.0% | x | -2.5%
COc1ccc2c(CN(C)c3ccccc3)cc(=O)oc2c1 | -0.7% | -2.8 | 29.1µM* | u | -1.6% | u
CCCc1cc(-c2n[nH]c(C)c2-c2ccc(C(=O)OCC)o2)c(O)cc1O | u | 5.9 | u | u | u | u
Cc1nc2cc(NC(=O)c3cccc(S(=O)(=O)Nc4ccc(Cl)cc4)c3)ccc2o1 | x | x | x | -1.0% | x | x
CC1CCCCN1Cc1c(O)ccc2c(=O)c(-c3ccccc3)coc12 (stereo unspecified) | 5.0% | 27.7 | 8.2µM* | 0.6% | 1.3% | 10.3µM*
CN(C)C(=O)c1ccc(NC(=O)c2ccc3ccccc3n2)cc1 | x | x | x | 1.3% | x | x
COc1ccc(N2C(=O)CN(C3CCCCC3)[C@H]3CS(=O)(=O)C[C@H]32)cc1 | x | x | x | 10µM* | x | x
CCCCN(CCCC)c1ccc(C=Nc2ccc(/C=C/c3ccnc4ccccc34)cc2)cc1C | x | x | 11.2µM* | x | x | 10µM*
Cc1cc(NC(=O)C2CCCN(S(=O)(=O)c3ccc(Br)s3)C2)ccc1Br (stereo unspecified) | x | x | u | u | x | 13µM*
COc1cccc(NC(=S)NC(=O)/C=C/c2ccco2)c1 | 6.51µM* | 31.5 | 18.4µM* | 0.0% | 20.6µM* | 14.6µM*

Source: PubChem BioAssay (National Center for Advancing Translational Sciences (NCATS))
